# This is a sample that favours compounds with a hit; in the whole collection about 2.7% have one here.
# CFTR F508del cor: CFTR F508del correction in bronchial cells | CFBE cells, YFP halide quenching; stimulated with forskolin plus potentiator P3; % fluorescence drop versus neutral controls | activity (quench increase), % at 7.58 µM | actives 0.36% (n = 350,000);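 active = mean added fluorescence quench of at least 8% versus neutral control, with both replicates also reaching 8%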;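 note: cells transiently co-express mutant CFTR-F508del with the halide-sensitive YFP; corrector assay measuring rescue of mutant channel to the surface after 24 h compound exposure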
# CendR NRP1 mod: modulators of CendR peptide binding to human neuropilin-1; O14786; FAM-RPARPAR peptide binding to NRP-1, fluorescence polarization; inhibition, % at 25 µM; actives 0.85% (n = 360,000); AID 602438;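 active = inhibition or corrected inhibition above about 18%, plus a signal ratio from 0.5 to 1.5, limit read from the data, passing the limit was not always enough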
# MPTP block: inhibitors of mitochondrial permeability transition pore; isolated mouse mitochondria, Ca2+ swelling absorbance, 30 min; inhibition, % at 10 µM; actives 1.4% (n = 360,000); AID 602449;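 active = inhibition of 50% or more, scaled per plate between neutral and stimulator controls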;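 note: 0% = DMSO wells given calcium and 100% = 1 mM EGTA wells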
# SKN-1 inh: inhibitors of C. elegans SKN-1 | C. elegans VP596 Pgst-4::GFP/RFP ratio, acrylamide-induced, 24 h | inhibition, % at 21.8 µM | actives 0.49% (n = 360,000) | AID 624304;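 active = interference check ratio from 0.5 to 1.5 plus GFP to RFP signal ratio inhibition reaching or exceeding a fixed threshold, cut at about 30% in these data, passing the limit was not always enough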
# ATG4B inhibitor: inhibitors of human ATG4B cysteine protease; inhibition, % at 8.33 µM; Q9Y4P1; ATG4B cleavage of LC3-PLA2, NBD-HPC fluorescence, 1 h; actives 0.51% (n = 340,000); in the data active = inhibition above about 40%
# Rh123 counter: Rhodamine 123 counter-screen of mitochondrial pore hits; actives 78% (n = 5,000); shares compounds with MPTP block; inhibition, % at 10 µM; isolated mitochondria, membrane potential, Rhodamine 123 fluorescence; AID 624504; in the data active = inhibition above about 22%;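 note: 0% = DMSO vehicle and 100% = positive control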
# MPTP swell DR: MPTP inhibition, dose response swelling confirmation | shares compounds with MPTP block | IC50, µM | AID 651561 | isolated mitochondria swelling, absorbance | actives 58% (n = 780); in the data active = IC50 below about 20 µM
# MPTP counter DR: counter-screen for mitochondrial permeability transition pore inhibitors, dose response | shares compounds with MPTP block | isolated mitochondria counterscreen, fluorescence read-out | IC50, µM | actives 49% (n = 780) | AID 651564; in the data active = IC50 below about 80 µM
# Numbers without * were called inactive; i = inactive; · = not tested or not shown.
SMILES,CFTR F508del cor,CendR NRP1 mod,MPTP block,SKN-1 inh,ATG4B inhibitor,Rh123 counter,others
CC(=O)c1ccc(N2CCN(C(=O)Nc3ccc(Cl)cc3)CC2)cc1,-1,4,1,-12,-4,·,
COc1ccc(C2C(=O)c3ccccc3C2=Nc2ccc(Br)cc2)cc1 (stereo not given),-1,16,90*,-4,6,50*,
Cc1ccc(C(=O)O)cc1-c1ccc(/C=C2\SC(=O)N(CC(=O)Nc3ccccc3)C2=O)o1,-1,-109,0,10,38,·,
Cc1ccc(S(=O)(=O)N(C)C[C@H]2OCCCC[C@@H](C)Oc3ccc(NS(=O)(=O)c4ccccc4)cc3C(=O)N([C@H](C)CO)C[C@H]2C)cc1,0,·,·,·,·,·,
Cc1ccc(SCCNC(=S)Nc2ccc(C)c(C)c2)cc1,·,4,72*,17,36,91*,
COC(=O)c1ccc(Cl)c(NC(=O)NC23CC4CC(CC(C4)C2)C3)c1,·,0,94*,-5,-15,83*,
CC(C)(C)OC(=O)C[C@H]1C/C=C\C[C@@H](CC(=O)N[C@H](CO)Cc2ccccc2)C(=O)NC[C@H](c2ccccc2)OC1=O,0,3,-1,8,-7,·,
COc1cc(-c2coc3c(C(=O)NCc4ccc(OC)c(OC)c4)cccc23)ccc1O,4,5,73*,17,·,58*,
Nc1nc(Cl)cc(N2CCCC2)n1,0,-9,-1,-2,-8,·,
CO[C@H](CN(C)S(=O)(=O)c1ccc(C)cc1)[C@H](C)CN([C@H](C)CO)S(=O)(=O)c1cccc(Cl)c1,3,·,·,·,·,·,
C[C@H]1CN([C@@H](C)CO)S(=O)(=O)c2ccc(C#Cc3cccnc3)cc2O[C@H]1CN(C)C,-1,·,·,·,·,·,
CCCC(=O)N1CC2(CN(S(=O)(=O)CC)C2)c2c(n(C)c3cc(OC)ccc23)[C@@H]1CO,0,·,·,·,·,·,
CC(C)(C)c1ccc(-c2nnc(SCCC#N)n2C2CCCC2)cc1,·,11,69*,4,-7,15,MPTP swell DR=i;MPTP counter DR=23*
CC(Nc1ncnc2ccccc12)c1ccccc1 (stereo not given),0,-12,96*,-6,8,83*,
c1ccc(OCCOCCOc2ccccc2)cc1,0,13,0,21,1,·,
COC(=O)c1cccc(NC(=S)Nc2ccc(Cl)c(Cl)c2)c1,1,19,80*,16,3,91*,
C[C@@H]1CN([C@@H](C)CO)C(=O)Cc2cc(NS(=O)(=O)c3cn(C)cn3)ccc2O[C@H]1CN(C)C(=O)Nc1ccc2c(c1)OCO2,-1,·,·,·,·,·,
CC(=O)c1cccc(NC(=S)NC2CCCCCCC2)c1,0,9,50*,-17,7,99*,
Cc1ccc(-c2nnc(Nc3ccc4c(c3)OCO4)c3ccccc23)cc1S(N)(=O)=O,2,-2,56*,16,-4,-7,MPTP swell DR=>100;MPTP counter DR=>80
COc1ccc2c3c([nH]c2c1)[C@H](CO)N(C(=O)c1ccncc1)CC31CN(C(=O)Nc2cccc(F)c2)C1,1,·,·,·,·,·,
COc1cccc(N2CCN(c3ncnc4c3[nH]c3ccc(F)cc34)CC2C)c1 (stereo not given),·,-2,100*,0,-10,93*,
O=C(/C=C/c1ccc(Cl)cc1Cl)NCCSCc1ccccc1,·,15,92*,6,10,82*,
Cc1ccc(S(=O)(=O)c2nc(Nc3ccccc3)sc2Cl)cc1,1,11,85*,6,5,85*,
O=C(Cc1nnc(NC(=O)Nc2ccc(F)cc2)s1)Nc1ccccc1,-3,1,3,0,4,·,
O=C(Cc1ccc(Br)cc1)Nc1ncc([N+](=O)[O-])s1,1,-10,74*,4,-4,82*,
SMILES,CFTR F508del cor,CendR NRP1 mod,MPTP block,SKN-1 inh,ATG4B inhibitor,Rh123 counter,others
CSc1nc(-c2ccc(Cl)cc2Cl)[nH]c(=O)c1C#N,·,-4,88*,4,13,89*,
C[C@@H]1CN([C@H](C)CO)C(=O)c2cc(NC(=O)CCN3CCOCC3)ccc2O[C@@H]1CN(C)C(=O)Nc1ccccc1,0,·,·,·,·,·,
C[C@H]1CCCCO[C@@H](CN(C)Cc2ccc(C(F)(F)F)cc2)[C@@H](C)CN([C@@H](C)CO)C(=O)c2cc(NC(=O)Nc3ccc(C(F)(F)F)cc3)ccc2O1,0,·,·,·,·,·,
Cc1nc(N2CCC(C)CC2)c2c(C)c(C(=O)Nc3ccc(C(F)(F)F)cc3)sc2n1,2,3,88*,8,-10,38*,
CNC(=O)C[C@H]1CC[C@H]2[C@@H](COC[C@@H](O)CN2S(=O)(=O)c2ccccc2Cl)O1,-1,·,·,·,·,·,
C/C=C\C(=O)Nc1cccc(C2=NOC3(C2)C[C@H](C(N)=O)N(C(=O)/C=C/CC)C3)c1 (stereo not given in full),3,0,-1,2,-10,·,
Cc1cccc(NC(=S)NCCC(c2ccccc2)c2ccccc2)c1,·,3,87*,1,33,100*,
O=C(CCc1ccccc1)Nc1cc(Cl)ccc1O,·,8,68*,14,-10,81*,
C[C@@H]1CN([C@@H](C)CO)C(=O)c2cc(NC(=O)Cn3cnnn3)ccc2O[C@H]1CN(C)Cc1ccc(Cl)c(Cl)c1,0,·,·,·,·,·,
O=C(NC1CCCC1)[C@@H]1[C@@H](CO)[C@@H]2Cn3c(ccc(-c4cccnc4)c3=O)[C@@H]2N1CC1CC1,1,·,·,·,·,·,
O=C(Cc1nnc(NC(=O)Nc2ccccc2)s1)Nc1ccccc1,-1,-3,4,19,1,·,
Cc1cc2nc(CCN(C(=S)NCC(C)C)C3CCCC3)[nH]c2cc1C,·,1,85*,9,8,84*,
CC1CCc2sc(C(=O)NCc3ccc(F)cc3)cc2C1 (stereo not given),·,2,58*,9,13,62*,
CC(Oc1cccc(Cl)c1)C(=O)Nc1ccccc1C(=O)N1CCCCC1 (stereo not given),1,-2,0,7,0,·,
CC(Cc1cccs1)NC(=O)Nc1ccc(Cl)c(Cl)c1 (stereo not given),·,5,96*,-5,1,94*,
COc1nc(NCCc2ccc(OC)c(OC)c2)nc(OC)n1,·,-2,0,-9,-2,·,
O=C(NCC[C@H]1CC[C@@H](NC(=O)c2ccncc2)[C@H](CO)O1)Nc1ccc(Cl)cc1,3,·,·,·,·,·,
CCOc1ccccc1-c1cc(-c2ccc(OC)cc2)nc2c1c(=O)n(C)c(=O)n2C,·,-3,83*,-10,7,6,MPTP swell DR=>100;MPTP counter DR=>80
COc1cccc(C2c3[nH]c4ccccc4c3CCN2C(=O)c2ccccc2F)c1OC (stereo not given),0,-2,2,1,-5,·,
C[C@@H]1CCCCO[C@@H](CN(C)Cc2ccccc2)[C@@H](C)CN([C@@H](C)CO)C(=O)c2cc(NS(=O)(=O)c3cn(C)cn3)ccc2O1,-2,·,·,·,·,·,
COC(=O)c1cc2c(c3c4cc(F)ccc4n(S(=O)(=O)c4ccc(OC)cc4)c13)C(=O)N(Cc1ccccc1OC)C2,3,·,·,·,·,·,
Cc1cc(C(O)c2ncc(-c3ccccc3C)[nH]2)ccc1F (stereo not given),0,-8,2,-19,·,·,
c1ccc2sc(NC3=NCN(C4CCCCC4)CN3)nc2c1,0,-3,-1,3,-9,·,
Nc1nonc1C(=O)NCCNCc1ccccc1OCc1ccccc1F,·,17,4,-6,-8,·,

# Assay outcomes: PubChem BioAssay, several laboratories
